# PMP22 txn = modulators of PMP22 gene transcription in S16 Schwann cells | AID 1508649 | hit rate 2% among 43,000 | S16 Pmp22-F2sN Schwann cells, FLuc/NLuc coincidence luminescence, 24 h | Potency, µM (series often up to 57.5 µM), usual class: inhibitors; active means clear falling dose curves in both reporters; inconclusive means both reporters move, but less clearly or upward; inactive means either reporter flat; the % is the NLuc reporter signal
#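 qHTS, 1536-well. Cells seeded, compounds added by pin tool, 24 h 37C. Nano-Glo reagent 1 (lysis/FLuc), 10 min RT, read; Stop&Glo, 10 min RT, read NLuc.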
# HTT promoter inh = inhibits huntingtin promoter activity; HEK293 HTT promoter firefly luciferase reporter, 24 h; Potency, µM (top dose mostly 57.5 µM), most hits filed as inhibitors; hit rate 0.93% among 48,000; further: nearly all actives have a fitted effect of over 50% in size
#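 Luminescence was read after Dual-Glo reagent and a 10 min room-temperature incubation. Values were normalized to vehicle (0% activity) and zero RLU (-100% activity). Reporter HEK293 cells had been exposed to compounds (up to 57.5 uM final) for 24 h.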
# mTORC1 inh = reduces mTORC1 signaling in Tsc2 and p53 null MEF cells | Tsc2-/- p53-/- MEF, phospho-rpS6 immunofluorescence/PI, 24 h | Potency, µM (titrated, usually from 38.3 µM), most hits filed as inhibitors | hit rate 0.78% among 44,000 | AID 493208; further: nearly all actives have a fitted effect of over 50% in size
#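 Cell-based qHTS: Tsc2-/- p53-/- MEF, 24 h cpd, 37 °C; fix/perm, anti-phospho-S6 Alexa-488 + PI; Acumen 488 nm scan; pS6/PI ratio, % positive cells; rapamycin 7.5 nM = inhibition ref; PI count = viability.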
# S16 F2sN tox = cytotoxicity in S16 Pmp22-F2sN Schwann cells. hit rate 0.48% among 43,000. Potency, µM (doses to about 57.5 µM), actives largely listed as cytotoxic. S16 Pmp22-F2sN Schwann cells (luciferase reporters placed in the Pmp22 gene) viability, CellTiter-Glo, 24 h; further: nearly all actives have a fitted effect of over 65% in size
#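 S16 Schwann cells carrying the Pmp22-F2sN reporter, seeded in 1536-well format, were exposed to library compounds for 24 h at 37C. Viability was read as CellTiter-Glo luminescence after 15 min at room temperature.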
# HTT-AS promoter = activators of huntingtin-antisense promoter activity | Potency, µM (titrated, usually from 57.5 µM), actives largely listed as activators | HEK293 HTT-AS promoter firefly luciferase reporter, 24 h; response scale: percent change from vehicle, -100% = no light | hit rate 0.24% among 48,000; further: nearly all actives have a fitted effect of over 55% in size
#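 Firefly luciferase signal from promoter-reporter HEK293 cells was scaled between vehicle (0%) and zero RLU (-100%). Compounds were tested at final concentrations of up to 57.5 uM over 24 h at 37 degrees C. PTC124 at 50 uM final served as control inhibitor.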
# OvCa metastasis = ovarian cancer metastasis inhibition, 3D TME model | AID 1963576 | hit rate 0.1% among 46,000 | Potency, µM (top dose mostly 45.8 µM), usual class: inhibitors | SKOV3ip1-GFP adhesion/invasion on 3D omental model, fluorescence; further: nearly all actives have a fitted effect of over 65% in size
#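 qHTS, 4-pt dose (0.36-46 umol/L); SKOV3ip1-GFP, 1,200 cells/well, no FBS; primary omental fibroblast/mesothelial co-culture 48 h pre-grown; 2 h RT + 16 h 37 C; PBS wash, 4% PFA; GFP count 488/509 nm.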
# NLuc sat counter = inhibits NanoLuc at saturating substrate, PMP22 counter-screen | hit rate 4% among 690 | AID 1508638 | Secreted NLuc enzyme (filtered S16 cell medium), Nano-Glo luminescence | Potency, µM (titrated, usually from 57.5 µM), usual class: inhibitors | shares compounds with PMP22 txn
# NLuc Km counter = counter-screen for PMP22 expression modulators: NanoLuc inhibition at Km. shares compounds with PMP22 txn. secreted NLuc enzyme, coelenterazine luminescence, Km conditions. Potency, µM (series often up to 57.5 µM), most hits filed as inhibitors. hit rate 5% among 690. AID 1508639
# FLuc ctr PMP22 = firefly luciferase enzyme inhibition artifact for PMP22 screen; shares compounds with PMP22 txn; Potency, µM (doses to about 57.5 µM), hits mostly inhibitors; purified P. pyralis FLuc, luminescence, 10 min; 690 tested, under 10 active
# Target sequence (P08659 whole entry, looked up): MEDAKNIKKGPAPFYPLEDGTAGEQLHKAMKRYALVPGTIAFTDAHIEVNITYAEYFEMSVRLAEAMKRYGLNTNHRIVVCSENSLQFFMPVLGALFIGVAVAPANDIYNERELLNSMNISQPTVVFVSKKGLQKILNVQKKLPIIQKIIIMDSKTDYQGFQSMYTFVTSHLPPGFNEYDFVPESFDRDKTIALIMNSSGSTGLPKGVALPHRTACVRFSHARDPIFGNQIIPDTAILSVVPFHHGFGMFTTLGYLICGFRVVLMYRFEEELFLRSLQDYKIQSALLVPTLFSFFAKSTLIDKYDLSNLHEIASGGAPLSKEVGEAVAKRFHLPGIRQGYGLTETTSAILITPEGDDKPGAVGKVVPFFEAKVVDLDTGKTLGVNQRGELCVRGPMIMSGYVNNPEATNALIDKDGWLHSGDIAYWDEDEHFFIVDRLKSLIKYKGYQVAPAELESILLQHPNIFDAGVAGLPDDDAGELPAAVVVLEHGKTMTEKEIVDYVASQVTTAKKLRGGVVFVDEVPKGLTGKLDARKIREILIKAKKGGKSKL
# S16 F2sN tox cnf = S16 Schwann cell cytotoxicity, confirmatory; shares compounds with PMP22 txn; S16 Schwann cells viability, CellTiter-Glo ATP luminescence, 24 h; Potency, µM (highest dose often 57.5 µM), usual class: cytotoxic; hit rate 7% among 690; AID 1508641
# PMP22 txn cnf = PMP22 transcription modulation, confirmatory; shares compounds with PMP22 txn; S16 Schwann cells Pmp22-F2sN, dual luciferase, 24 h; Potency, µM (series often up to 57.5 µM), usual class: inhibitors; hit rate 22% among 690; AID 1508646; active means clear falling dose curves in both reporters; inconclusive means both reporters move, but less clearly or upward; inactive means either reporter flat; the % is the FLuc reporter signal
# PMP22 HiBiT cnf = confirmation of modulators of rat PMP22 protein expression. S16 Schwann cells Pmp22-HiBiT, luminescence, 48 h. AID 1508647. shares compounds with PMP22 txn. 95 tested, under 10 active. Potency, µM (highest dose often 27.9 µM), usual class: inhibitors
# Target sequence (P25094 whole entry, looked up): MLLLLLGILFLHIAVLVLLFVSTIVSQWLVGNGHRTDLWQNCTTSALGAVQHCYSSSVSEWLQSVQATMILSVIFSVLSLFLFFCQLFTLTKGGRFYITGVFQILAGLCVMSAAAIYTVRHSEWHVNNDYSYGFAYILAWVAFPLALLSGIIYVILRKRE
# Hits are given with their value; - = inactive; ? = inconclusive; . = no result given. Compounds with a hit are over-represented: about 3.6% of the library has one in this group of screens. Unless noted, the call rests on the fitted dose curve; in most records, active means well fitted curve in the direction sought with a large enough effect; inconclusive means small, poorly fitted or top-dose-only effect, or another doubt; inactive means no such curve, though single readings can be large; an effect the other way counts as inactive or inconclusive.
SMILES,PMP22 txn,HTT promoter inh,mTORC1 inh,S16 F2sN tox,HTT-AS promoter,OvCa metastasis,NLuc sat counter,NLuc Km counter,FLuc ctr PMP22,S16 F2sN tox cnf,PMP22 txn cnf,others
COc1ccccc1NC(=O)CSc1ncc2c(n1)-c1cc(Cl)ccc1N(C)S2(=O)=O,-,?,-,-,-,-,.,.,.,.,.,
CCOc1ccccc1C(=O)Nc1c(C(=O)Nc2ccc(F)cc2)oc2ccccc12,4.1µM,?,-,-,-,-,?,-,-,-,5.6µM,
CCCCn1c(=O)c2oc3ccccc3c2n(CC(=O)Nc2cc(C)ccc2C)c1=O,?,-,-,-,-,-,.,.,.,.,.,
COc1cc(C)c(C=CC(C)=CC=CC(C)=CC(=O)O)c(C)c1C,.,-,.,.,-,-,.,.,.,.,.,
CCOC(=O)c1ccc(NC(=O)CC2Nc3cccc4cccc(c34)NC2=O)cc1 (centres undefined),?,?,-,-,-,-,.,.,.,.,.,
Cc1cc(N2CCN(C)CC2)nc2ccc(NC(=O)Nc3ccc(Cl)cc3)cc12,?,-,-,-,-,-,.,.,.,.,.,
CCC(Sc1nncn2c1cc1occc12)C(=O)Nc1ccc(C)c(Cl)c1 (centres undefined),17µM,-,-,?,?,-,?,?,-,-,?,
CCOc1ccc(NC(=O)NC(C)c2c(-n3cccc3)sc3c2CCN(CC)C3)cc1 (centres undefined),14.5µM,-,-,-,-,-,?,-,-,-,-,
CCOc1ccc(NC(=O)CCc2c(C)nc3cc(-c4ccc(Cl)cc4)nn3c2C)cc1,-,?,-,-,-,?,.,.,.,.,.,
CCOCCCNC(=O)NC(C)c1c(-n2cccc2)sc2c1CCN(CC)C2 (centres undefined),16.3µM,-,-,-,-,-,-,-,-,-,-,
CCOc1ccc(NC(=O)c2oc3ccccc3c2NC(=O)c2c(F)cccc2F)cc1,-,-,-,-,-,-,.,.,.,.,.,
COc1ccc(-c2noc(CSc3nnc(C)n3-c3ccc(C)cc3)n2)cc1OC,12µM,?,-,-,-,-,22µM,14µM,-,?,-,
CCOc1ccc(CCNC(=O)c2c(C)oc3ncn(CC(C)C)c(=O)c23)cc1,20µM,-,-,-,-,-,?,-,?,-,-,
O=C(CCCCCCC(=O)Nc1cccnc1)NO,.,-,.,.,-,-,.,.,.,.,.,
COc1ccc(NC(=O)c2ccc3c(=O)n4nc(Nc5ccccc5C)sc4nc3c2)cc1,?,-,-,-,-,-,.,.,.,.,.,
Cc1ccc(NC(=O)c2c(Nc3ccccc3C)sc(C(=O)c3ccccc3)c2N)cc1,?,?,-,?,-,-,.,.,.,.,.,
Cc1ccc(C(=O)c2oc3ccccc3c2NC(=O)c2nc(S(C)(=O)=O)ncc2Cl)cc1F,7.6µM,-,-,?,-,-,-,-,-,22µM,13µM,
Cc1ccc(C)c(NC(=O)Cn2c(=O)n(Cc3ccccc3)c(=O)c3oc4ccccc4c32)c1,19µM,-,-,-,-,-,-,-,-,?,?,PMP22 HiBiT cnf=?
CC(NC(=O)c1ccc(Nc2nc3ccccc3n3nnnc23)cc1)c1ccccc1 (centres undefined),-,-,-,?,-,-,.,.,.,.,.,
C[C@@H]1CN(CC(=O)Nc2ccc3c(c2)Cc2cccc(-c4cc(=O)cc(N5CCOCC5)o4)c2S3)C[C@H](C)O1,.,?,.,.,-,-,.,.,.,.,.,
Cc1ccc(C)c(NC(=O)Cn2c(=O)n(Cc3ccco3)c(=O)c3oc4ccccc4c32)c1,12µM,-,-,-,?,-,-,-,-,-,?,
CNC(=O)c1ccc2c(c1)N=C(C)c1cc(C)ccc1S2,-,-,-,-,-,-,.,.,.,.,.,
Cc1ccc(S(=O)(=O)C(CNS(=O)(=O)c2ccc(F)c(C(F)(F)F)c2)c2ccco2)cc1 (centres undefined),14µM,-,?,?,-,-,-,?,-,-,-,
COc1cc2nc(SCC(=O)Nc3cccc(C)c3)n3nc(-c4ccccc4)nc3c2cc1OC,-,-,-,-,-,-,.,.,.,.,.,
O=C(NCCCN1CCN(c2ccc(F)cc2)CC1)Nc1ccccc1Cl,13µM,-,-,-,-,?,?,-,-,?,-,
SMILES,PMP22 txn,HTT promoter inh,mTORC1 inh,S16 F2sN tox,HTT-AS promoter,OvCa metastasis,NLuc sat counter,NLuc Km counter,FLuc ctr PMP22,S16 F2sN tox cnf,PMP22 txn cnf,others
COC(=O)c1c(-c2ccc(Cl)cc2)noc1N1CCN(c2ccccc2OC)CC1,8.91µM,?,-,?,-,?,-,-,-,-,19.3µM,PMP22 HiBiT cnf=-
COc1ccc(-n2c(SCC(=O)NCc3ccc(Cl)cc3)nc3ccsc3c2=O)cc1,16µM,-,-,-,-,-,-,-,-,-,-,
COc1ccccc1CNC(=O)c1ccc2nc(N3CCCCC3)sc2c1,-,?,-,-,-,-,.,.,.,.,.,
COc1ccccc1Nc1nn2c(=O)c3ccc(C(=O)NCCC4=CCCCC4)cc3nc2s1,3µM,10µM,?,?,-,-,?,?,?,6.9µM,5.8µM,
CCOC(=O)c1cc2c(=O)n3ccccc3nc2n(C)c1=NC(=O)c1c(-c2c(F)cccc2Cl)noc1C,2.1µM,-,-,-,-,-,?,-,-,-,-,
Cc1ccc(CCNC(=O)C2CCN(c3nnc(C)c4c(C)n(-c5ccccc5)nc34)CC2)cc1,-,-,-,-,-,-,.,.,.,.,.,
CSc1ncc(Cl)c(C(=O)N(Cc2ccc(N(C)C)cc2)Cc2ccco2)n1,?,?,-,-,-,-,.,.,.,.,.,
NC(=O)c1ccc(-c2nc(-c3ccc4c(c3)OCCO4)c(-c3ccccn3)[nH]2)cc1,.,-,.,.,-,-,.,.,.,.,.,
Cc1c(C(=O)Nc2ccccc2Br)oc2ccc(S(=O)(=O)N3CCOCC3)cc12,?,-,-,-,-,-,.,.,.,.,.,

# Screening results from PubChem.
